These results are taken from PubChem BioAssay (NCATS).

Results filed as inconclusive are left out. Calls of active or inactive are those of the source. Unless noted, calls come from the whole dose curve; as a rule, active = well fitted curve in the direction sought with a large enough effect; inconclusive = small, poorly fitted or top-dose-only effect, or another doubt; inactive = no such curve, though single readings can be large; an effect the other way counts as inactive or inconclusive.

The target of assay [1] is Estrogen receptor (Homo sapiens) (UniProt P03372). The assay is described as follows: qHTS assay for small molecule agonists of estrogen receptor alpha signaling (AID 588514; calls by dose curve;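 note: 0% = vehicle only and 100% = reference agonist; nearly all actives have a fitted effect of over 70% in size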). The gist of the method:
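Cells were plated at 5000/well, incubated 4 hrs at 37 C, dosed with compound titration series, incubated 18 hrs at 37 C, loaded with CCF4 dye for 2 hrs at RT, then fluorescence was read.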
A general note: In qHTS, concentration-response curves come from the screen itself.

For assay [2], the target named is Peroxisome proliferator-activated receptor delta (Homo sapiens) (UniProt Q03181). The assay is described as follows: qHTS assay for small molecule agonists of peroxisome proliferator-activated receptor delta signaling (AID 588534; calls by dose curve;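 note: 0% = DMSO basal wells and 100% = positive control agonist at 10 µM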). A digest of the protocol: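 Fluorescence from CCF4 substrate cleavage by beta-lactamase reporter, read 2 hrs at RT, measured agonist activity. Compounds were tested with 18 hrs exposure at 37 C. Concentration-response data fitted to Hill equation.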
Peroxisome proliferator-activated receptor delta (Homo sapiens), sequence (Q03181 whole entry, looked up): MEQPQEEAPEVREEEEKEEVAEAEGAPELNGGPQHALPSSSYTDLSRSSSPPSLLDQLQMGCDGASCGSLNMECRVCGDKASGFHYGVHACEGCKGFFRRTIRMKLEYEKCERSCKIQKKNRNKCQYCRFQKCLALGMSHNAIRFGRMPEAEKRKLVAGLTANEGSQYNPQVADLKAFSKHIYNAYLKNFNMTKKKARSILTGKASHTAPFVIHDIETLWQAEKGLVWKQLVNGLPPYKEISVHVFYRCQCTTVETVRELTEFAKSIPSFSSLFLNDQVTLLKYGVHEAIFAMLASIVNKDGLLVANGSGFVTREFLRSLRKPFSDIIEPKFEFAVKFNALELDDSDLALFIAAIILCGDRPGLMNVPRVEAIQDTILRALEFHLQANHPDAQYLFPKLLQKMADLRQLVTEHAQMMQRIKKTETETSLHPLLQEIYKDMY

The nature of assay [3]: qHTS assay for small molecule antagonists of peroxisome proliferator-activated receptor delta signaling (AID 588535; active = well fitted inhibition curve with a large enough effect in the signal ratio, with a control signal flat, not every such curve was filed as active; the % refers to the signal ratio;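 for max response: cells co-treated with a PPAR-delta agonist as stimulator during compound exposure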). The conditions noted are these: HEK293T PPARd-UAS-bla, beta-lactamase FRET ratio, 18 h; 460 nm channel. A digest of the protocol: (§1)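 HEK293T PPAR-delta-UAS-bla cells, 4000/well, 2% charcoal/dextran FBS; 5 h 37 C; cpd titration; 18 h 37 C; CCF4 2 h RT; FI 460/530 nm; Hill fit → IC50, efficacy.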

Assay [4] concerns the target Peroxisome proliferator-activated receptor delta (Homo sapiens) (UniProt Q03181). The description is as above. A digest of the protocol:
as §1

Assay [5] deals with Peroxisome proliferator-activated receptor gamma (Homo sapiens) (UniProt P37231). Briefly: qHTS assay for small molecule agonists of peroxisome proliferator-activated receptor gamma signaling (AID 588536; active = well fitted curve in the direction sought with a large enough effect in the signal ratio, with a control signal flat, not every such curve was filed as active; the % refers to the signal ratio;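 note: 0% = DMSO basal wells and 100% = rosiglitazone at 2 µM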). The gist of the method: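 GeneBLAzer PPAR-gamma-UAS-bla HEK293 cells in 1% charcoal/dextran-treated FBS medium were treated 16 h at 37 C with compounds. Beta-lactamase activity was read by CCF4 ratio (460/530 nm). Response was normalized to 2 uM rosiglitazone (100%) and DMSO, then Hill-fitted for EC50 and efficacy.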
Peroxisome proliferator-activated receptor gamma (Homo sapiens), sequence (P37231 whole entry, looked up): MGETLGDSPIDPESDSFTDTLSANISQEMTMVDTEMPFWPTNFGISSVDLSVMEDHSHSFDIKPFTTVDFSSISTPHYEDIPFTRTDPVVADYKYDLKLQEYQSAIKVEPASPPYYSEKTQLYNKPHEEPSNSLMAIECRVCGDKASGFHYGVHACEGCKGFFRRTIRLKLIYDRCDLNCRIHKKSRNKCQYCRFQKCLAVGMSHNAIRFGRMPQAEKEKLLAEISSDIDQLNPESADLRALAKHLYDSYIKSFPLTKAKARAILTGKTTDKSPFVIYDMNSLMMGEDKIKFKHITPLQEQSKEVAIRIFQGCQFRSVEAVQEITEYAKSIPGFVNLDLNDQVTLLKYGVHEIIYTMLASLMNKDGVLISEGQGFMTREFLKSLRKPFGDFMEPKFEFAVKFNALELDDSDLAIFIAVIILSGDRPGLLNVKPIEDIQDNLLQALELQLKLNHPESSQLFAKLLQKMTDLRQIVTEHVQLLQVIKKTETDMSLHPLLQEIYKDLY

The target in assay [6] is Retinoic acid receptor RXR-alpha (Homo sapiens) (UniProt P19793). The assay is described as follows: qHTS assay for small molecule agonists of retinoid X receptor alpha signaling (AID 588544; calls by dose curve;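 note: 0% = DMSO basal wells and 100% = reference agonist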).
Retinoic acid receptor RXR-alpha (Homo sapiens), sequence (P19793 whole entry, looked up): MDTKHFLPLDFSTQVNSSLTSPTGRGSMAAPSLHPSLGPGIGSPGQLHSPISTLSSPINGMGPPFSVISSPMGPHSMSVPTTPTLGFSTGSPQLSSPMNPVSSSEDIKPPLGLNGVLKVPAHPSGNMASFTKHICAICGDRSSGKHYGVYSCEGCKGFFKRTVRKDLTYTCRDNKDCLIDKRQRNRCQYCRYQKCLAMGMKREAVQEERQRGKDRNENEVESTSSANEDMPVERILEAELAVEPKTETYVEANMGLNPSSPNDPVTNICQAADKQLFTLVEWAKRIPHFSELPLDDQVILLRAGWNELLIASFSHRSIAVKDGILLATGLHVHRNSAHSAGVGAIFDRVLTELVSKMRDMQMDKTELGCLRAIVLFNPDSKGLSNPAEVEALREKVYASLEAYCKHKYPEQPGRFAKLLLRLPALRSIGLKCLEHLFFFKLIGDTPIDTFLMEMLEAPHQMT
A short description of assay [7]: qHTS assay for small molecule antagonists of retinoid X receptor alpha signaling (AID 588546; active = well fitted inhibition curve with a large enough effect in the signal ratio, with a control signal flat, not every such curve was filed as active; the % refers to the signal ratio;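 note: cells stimulated with 9-cis-retinoic acid as agonist; % is set by controls: 0 for no effect and ±100 for the full control effect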). The conditions noted are these: HEK293T RXRa-UAS-bla, beta-lactamase ratio, antagonist mode; measured here: W530 green channel, cytotoxicity proxy. A digest of the protocol:
(§2)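 Beta-lactamase reporter inhibition, read as CCF4 fluorescence ratio (ex 405, em 460/530 nm) after 2 h at RT. HEK293T UAS-bla cells, 2500/well, were stimulated with 9-cis-RA at 500 or 100 nM final alongside test compound for 18 h at 37 C.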

In assay [8] the target is Retinoic acid receptor RXR-alpha (Homo sapiens) (UniProt P19793). The assay is described as above. Conditions: HEK293T RXRa-UAS-bla, beta-lactamase ratio, antagonist mode. The gist of the method: as §2
Assay [9] in a line: qHTS assay for small molecule activators of the p53 signaling pathway (AID 651743; active = well fitted activation curve with a large enough effect in the signal ratio, not every such curve was filed as active; the % refers to the signal ratio; note: potency is the fitted concentration of half-maximal effect; for activation: series mostly up to about 92 µM; % of control where 0% means no effect). The conditions noted are these: HCT-116 p53RE-bla, beta-lactamase FRET ratio, 16 h; activation: stronger effect = higher value. The gist of the method: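 Read-out is fluorescence intensity from the LiveBLAzer B/G FRET substrate, added for 2 hours at room temperature after HCT-116 p53RE-bla cells had been incubated with compounds for 16 hours at 37 C.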

Assay [10] can be described thus: qHTS assay for environmental chemicals that activate the Aryl hydrocarbon Receptor (AhR) signaling pathway (AID 651777). Note: % of control where 0% means no effect; nearly all actives have a fitted effect of over 15% in size. Conditions: 1A2-DRE human hepatoma cells, luciferase, 24 h; activation: stronger effect = higher value. A digest of the protocol: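 Reporter gene assay: hepatoma cells with DRE/CYP1A2-luciferase, 24 hr compound incubation at 37 C, 5% CO2, luminescence after One-Glo (30 min, RT).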

Assay [11] has as its target Peroxisome proliferator-activated receptor alpha (Homo sapiens) (UniProt Q07869). The assay is described as follows: qHTS assay for small molecule agonists of the peroxisome proliferator-activated receptor alpha (PPARalpha) signaling pathway (AID 651778). Note: % of control where 0% means no effect. The conditions noted are these: PathHunter PPARalpha complementation, chemiluminescence, 6 h; max response: stronger effect = higher value. The gist of the method:
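Chemiluminescence from complemented enzyme reported PPARalpha activation in cells after 6 hr of compound treatment at 37 C. The detection reagent was incubated for 60 min at room temperature, and compounds were scored as agonists.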

The nature of assay [12]: qHTS assay for small molecule agonists of the antioxidant response element (ARE) signaling pathway measured by Nrf2-dependant transcriptional activity (AID 720636; active = well fitted curve in the direction sought with a large enough effect in the repeat runs; an effect the other way counts as inactive or inconclusive;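 note: HepG2 cells with an ARE-driven luciferase reporter; % of control where 0% means no effect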). The gist of the method:
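Nrf2-dependent transcription is measured in ARE-luc HepG2 cells: compound is applied for 16 hr at 37 C after a 6 hr attachment period, and luciferase activity is quantified by luminescence using ONE-Glo.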

Assay [13] can be described thus: qHTS assay for small molecule agonists of the antioxidant response element (ARE) signaling pathway measured by Nrf2-dependant transcriptional activity - cell viability counter screen (AID 720653; active = well fitted curve in the direction sought with a large enough effect in the repeat runs; an effect the other way counts as inactive or inconclusive; note: % is set by controls: 0 for no effect and ±100 for the full control effect). The conditions noted are these: ARE-bla HepG2 viability, CellTiter-Glo ATP luminescence, 16 h; max response: stronger effect = lower value. A digest of the protocol: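 Cytotoxicity counter screen: intracellular ATP quantified by CellTiter-Glo luminescence in the same ARE-bla HepG2 plates, after 16 h compound exposure and a 2 h beta-lactamase substrate step.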

A short description of assay [14]: qHTS assay for cell viability of HEK293 cells (AID 743288). Note: % is set by controls: 0 for no effect and ±100 for the full control effect; nearly all actives have a fitted effect of over 50% in size. Conditions: ATP luminescence (CellTiter-Glo), 18 h; max response: stronger effect = lower value. A digest of the protocol: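 Environmental chemicals tested in qHTS format against parental HEK293 cells; 18 h treatment, 37 C; read-out ATP luminescence (CellTiter-Glo), 30 min RT development.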
The nature of assay [15]: qHTS assay for cell viability of the p53RE-bla HCT-116 cell line (AID 743292). Note: % is set by controls: 0 for no effect and ±100 for the full control effect; nearly all actives have a fitted effect of over 55% in size. A digest of the protocol: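 ATP-based luminescence, 16 h compound exposure at 37 C, p53RE-bla HCT-116 cells at 4,000/well.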
For assay [16], the target named is Nuclear receptor subfamily 1 group I member 2 (Rattus norvegicus) (UniProt Q9R1A7). The assay is described as follows: qHTS assay for small molecule activators of the rat pregnane X receptor (rPXR) signaling pathway (AID 651751; call rule not given here; note: 0% is about no effect). Conditions: rPXR reporter cells, luciferase (One-Glo), 24 h.
Nuclear receptor subfamily 1 group I member 2 (Rattus norvegicus), sequence (Q9R1A7 whole entry, looked up): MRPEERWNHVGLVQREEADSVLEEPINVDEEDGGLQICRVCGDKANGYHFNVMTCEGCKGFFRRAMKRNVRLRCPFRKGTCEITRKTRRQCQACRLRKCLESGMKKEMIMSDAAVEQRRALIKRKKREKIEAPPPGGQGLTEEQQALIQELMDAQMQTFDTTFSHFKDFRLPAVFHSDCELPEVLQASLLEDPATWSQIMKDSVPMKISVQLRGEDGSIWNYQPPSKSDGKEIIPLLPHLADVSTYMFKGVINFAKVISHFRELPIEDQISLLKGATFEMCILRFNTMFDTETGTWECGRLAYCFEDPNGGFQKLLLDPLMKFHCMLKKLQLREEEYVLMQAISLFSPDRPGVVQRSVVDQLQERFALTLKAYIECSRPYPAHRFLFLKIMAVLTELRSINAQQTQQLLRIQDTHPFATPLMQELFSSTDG
Assay [17] concerns the target Thyroid hormone receptor beta (Homo sapiens) (UniProt P10828). Briefly: qHTS assay for small molecule antagonists of thyroid hormone receptor beta signaling (AID 588547; active = well fitted inhibition curve with a large enough effect in the signal ratio, with a control signal flat, not every such curve was filed as active; the % refers to the signal ratio;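 note: cells stimulated with 0.4 nM T3 agonist during compound exposure; series mostly up to about 77 µM; % is set by controls: 0 for no effect and ±100 for the full control effect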). Conditions: TR-UAS-bla HEK293, beta-lactamase ratio, antagonist mode, 18 h. The gist of the method:
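Inhibition of T3-driven (0.4nM final) beta-lactamase reporter activity was measured over 0.59 nM to 92 uM compound after 18 h at 37 C. The cells were GripTite HEK293 TR-UAS-bla in charcoal/dextran-stripped serum, with CCF4 ratio read-out and IC50 from Hill fits.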

For assay [18] the target is unchanged. Briefly: qHTS assay for small molecule agonists of thyroid hormone receptor beta signaling (AID 588545; calls by dose curve). A digest of the protocol:
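In this cell-based screen, titrated compounds act on HEK 293 cells held in medium with 2% charcoal/dextran FBS, NEAA and pyruvate for 18 hrs at 37 C. Responses are expressed relative to T3 (10 nM) as 100% and basal DMSO as 0%.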

Assay [19] concerns the target Glucocorticoid receptor (Homo sapiens) (UniProt P04150). The assay is described as follows: qHTS assay for small molecule agonists of glucocorticoid receptor signaling (AID 588532; active = well fitted curve in the direction sought with a large enough effect in the signal ratio, with a control signal flat; the % refers to the signal ratio;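 note: 100% = dexamethasone at 0.1 µM and 0% = DMSO only wells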). The conditions noted are these: HeLa MMTV-bla, beta-lactamase ratio, agonist, 18 h; activation: stronger effect = higher value, percent of dexamethasone control, DMSO zero. A digest of the protocol: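 Agonist-mode qHTS: GRE-driven beta-lactamase in HeLa cells exposed 18 h to titrated compounds (up to 92 uM), then CCF4 ratio read after 2 h at RT; Hill-fitted EC50, efficacy relative to 0.1 uM dexamethasone.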

For assay [20] the target is unchanged. The assay is described as follows: qHTS assay for small molecule antagonists of glucocorticoid receptor signaling (AID 588533; active = well fitted inhibition curve with a large enough effect in the signal ratio, with a control signal flat, not every such curve was filed as active; the % refers to the signal ratio;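 note: cells stimulated with 2 nM dexamethasone as agonist; % is set by controls: 0 for no effect and ±100 for the full control effect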). The gist of the method: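 Antagonist-mode qHTS: compound titrations added to GRE-bla HeLa cells, then dexamethasone 2 nM final; 18 h, 37 C. CCF4 FRET fluorescence normalized to dexamethasone and DMSO; IC50 from Hill fit.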

Peroxisome proliferator-activated receptor alpha (Homo sapiens), sequence (Q07869 whole entry, looked up): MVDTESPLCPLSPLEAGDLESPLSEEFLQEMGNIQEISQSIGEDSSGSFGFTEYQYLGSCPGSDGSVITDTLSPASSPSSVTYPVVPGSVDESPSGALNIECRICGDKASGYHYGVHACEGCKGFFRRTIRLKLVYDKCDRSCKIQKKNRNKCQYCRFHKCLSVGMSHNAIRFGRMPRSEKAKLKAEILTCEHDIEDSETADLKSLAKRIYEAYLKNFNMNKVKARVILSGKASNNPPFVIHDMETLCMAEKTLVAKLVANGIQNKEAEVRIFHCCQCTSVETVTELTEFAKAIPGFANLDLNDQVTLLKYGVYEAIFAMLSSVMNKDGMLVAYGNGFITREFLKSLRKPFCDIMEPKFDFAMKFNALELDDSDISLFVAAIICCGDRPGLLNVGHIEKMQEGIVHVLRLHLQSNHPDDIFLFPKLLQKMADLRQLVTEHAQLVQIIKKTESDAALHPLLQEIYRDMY
Thyroid hormone receptor beta (Homo sapiens), sequence (P10828 whole entry, looked up): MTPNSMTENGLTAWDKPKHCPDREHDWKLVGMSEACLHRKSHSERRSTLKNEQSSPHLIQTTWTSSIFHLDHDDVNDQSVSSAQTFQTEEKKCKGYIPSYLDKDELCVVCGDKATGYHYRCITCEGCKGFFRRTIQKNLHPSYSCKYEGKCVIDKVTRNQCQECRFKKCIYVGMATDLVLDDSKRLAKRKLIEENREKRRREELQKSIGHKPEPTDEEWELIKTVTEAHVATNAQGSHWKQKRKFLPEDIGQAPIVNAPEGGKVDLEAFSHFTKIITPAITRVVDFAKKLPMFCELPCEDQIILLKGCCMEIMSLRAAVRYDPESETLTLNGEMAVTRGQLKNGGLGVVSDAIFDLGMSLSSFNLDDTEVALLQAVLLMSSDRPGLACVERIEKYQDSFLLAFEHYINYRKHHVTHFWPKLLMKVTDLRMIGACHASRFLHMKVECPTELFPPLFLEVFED
Glucocorticoid receptor (Homo sapiens), sequence (P04150 whole entry, looked up): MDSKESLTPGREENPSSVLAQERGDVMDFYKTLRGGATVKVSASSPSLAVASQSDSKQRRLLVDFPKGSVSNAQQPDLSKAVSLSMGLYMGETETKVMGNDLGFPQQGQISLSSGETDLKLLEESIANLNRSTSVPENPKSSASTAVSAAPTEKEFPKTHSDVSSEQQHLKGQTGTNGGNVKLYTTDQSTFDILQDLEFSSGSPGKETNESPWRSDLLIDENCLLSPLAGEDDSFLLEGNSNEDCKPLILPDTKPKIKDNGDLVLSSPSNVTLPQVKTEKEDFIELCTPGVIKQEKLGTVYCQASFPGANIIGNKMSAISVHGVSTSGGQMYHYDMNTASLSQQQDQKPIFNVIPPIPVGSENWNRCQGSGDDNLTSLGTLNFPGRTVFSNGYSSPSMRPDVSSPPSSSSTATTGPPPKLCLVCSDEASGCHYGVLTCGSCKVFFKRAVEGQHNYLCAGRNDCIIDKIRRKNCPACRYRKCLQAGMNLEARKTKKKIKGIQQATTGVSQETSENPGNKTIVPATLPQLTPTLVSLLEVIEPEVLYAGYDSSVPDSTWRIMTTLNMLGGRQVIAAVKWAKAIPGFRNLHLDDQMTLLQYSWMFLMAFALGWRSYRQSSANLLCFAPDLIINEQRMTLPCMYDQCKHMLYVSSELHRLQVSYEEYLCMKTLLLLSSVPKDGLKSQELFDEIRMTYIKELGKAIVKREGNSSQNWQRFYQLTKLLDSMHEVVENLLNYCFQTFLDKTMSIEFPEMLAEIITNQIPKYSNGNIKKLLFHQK
Estrogen receptor (Homo sapiens), sequence (P03372 whole entry, looked up): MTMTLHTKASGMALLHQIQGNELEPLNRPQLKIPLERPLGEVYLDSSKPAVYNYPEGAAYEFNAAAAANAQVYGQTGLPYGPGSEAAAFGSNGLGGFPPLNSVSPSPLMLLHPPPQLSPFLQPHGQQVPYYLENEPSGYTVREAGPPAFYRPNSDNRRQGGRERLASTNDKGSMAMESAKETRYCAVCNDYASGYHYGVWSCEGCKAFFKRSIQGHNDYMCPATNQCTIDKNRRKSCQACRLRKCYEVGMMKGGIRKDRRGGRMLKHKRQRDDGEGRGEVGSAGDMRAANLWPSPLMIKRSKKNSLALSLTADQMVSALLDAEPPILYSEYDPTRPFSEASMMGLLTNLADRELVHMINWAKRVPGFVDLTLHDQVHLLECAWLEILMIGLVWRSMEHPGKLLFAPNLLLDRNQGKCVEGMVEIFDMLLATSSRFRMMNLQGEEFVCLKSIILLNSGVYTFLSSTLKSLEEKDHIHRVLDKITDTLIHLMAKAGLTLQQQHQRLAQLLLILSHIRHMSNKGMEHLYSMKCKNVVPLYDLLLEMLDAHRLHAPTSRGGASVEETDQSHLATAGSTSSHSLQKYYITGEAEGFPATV

As for `COP(=O)(OC)O/C(C)=C/C(=O)N(C)C`, the Potency result in assay [1], in assay [4], in [5], in [6], in assay [12] and in assay [15] was “inactive” in each case. Besides, the outcome in assay [2] was inactive. Also, the max response in [3] is -17.4%; in [7], 0.42%; in assay [8] it was -0.431% (inactive); in [11] it was -1.78% (inactive); in assay [13] it was 15.8% (inactive); in assay [14], 2.37% (inactive). Further, the max response in assay [16] is 1.37% (inactive). In addition, the activation is -0.0413% (inactive) in assay [9] and 1.01% (inactive) in [10].

For `CC(=O)[C@H]1[C@H](C#N)C[C@H]2[C@@H]3CC=C4C[C@@H](O)CC[C@]4(C)[C@H]3CC[C@@]21C`, in assay [17], the activity change % (negative = inhibition) was 6.3% (inactive).

Consider `O=P(OCC(Br)CBr)(OCC(Br)CBr)OCC(Br)CBr` (configuration not stated), for which the max response in assay [3] was -17.7%; in assay [11], -0.385% (inactive); in assay [13], -25.3% (inactive); in [16] it was 0.175% (inactive). Further, the Potency result in assay [4], in assay [18], in assay [12] and in assay [15] was “inactive” in each case. Also, in [17], the activity change % (negative = inhibition) was -25.3% (inactive). Moreover, in [9], the activation is 10.6% (inactive).

Consider `CNC(=O)O/N=C(\SC)C(=O)N(C)C`, for which the result in assay [2] was inactive. Further, the max response is 22.2% in assay [3]; -5.53% in [7]; -20.9% (inactive) in assay [8]; 0.554% (inactive) in assay [11]; -17.7% (inactive) in assay [13]; -24.8% (inactive) in [14]. Moreover, in assay [16], the max response was -0.972% (inactive). Moreover, the Potency result in assay [4], in assay [5], in [6], in [12] and in assay [15] was “inactive” throughout. For the same compound, the activity change % (negative = inhibition) in [17] was 0.203% (inactive). Moreover, the activation was 2.97% (inactive) in assay [9] and -0.668% (inactive) in [10].

On to `COC(=O)c1sccc1S(=O)(=O)NC(=O)Nc1nc(C)nc(OC)n1`, for which the activation in assay [19] was -2.71% (inactive); in [9], -3.25% (inactive); in assay [10], 0.948% (inactive). Also, the outcome in assay [2] was inactive. In addition, the max response in assay [3] was -31.9%; in assay [7], -1.17%; in [8], -14.7% (inactive); in assay [11] it was -0.482% (inactive); in assay [13] it was 2.61% (inactive); in [14], -12% (inactive). Also, in assay [16], the max response was 3.77% (inactive). Moreover, the Potency result in assay [4], in assay [5], in [6], in assay [18], in assay [12] and in assay [15] was “inactive” in each case.

With `O=Cc1cccc(Oc2ccccc2)c1`, the Potency result in assay [20], in assay [4], in [6], in [18], in [12] and in assay [15] was “inactive” throughout. Moreover, the outcome in assay [2] was inactive. Also, the max response was 10.7% in [3]; 1.81% in assay [7]; 1.63% (inactive) in assay [8]; 4.39% (inactive) in assay [11]; 2.38% (inactive) in assay [13]; -4.08% (inactive) in assay [14]. Further, the max response in assay [16] was 0.0469% (inactive). Further, the activation in [10] was -0.398% (inactive).

Consider `Clc1ccccc1-c1nnc(-c2ccccc2Cl)nn1`, for which the Potency result in assay [1], in assay [4], in assay [5], in assay [6], in assay [18] and in assay [15] was “inactive” each time. For the same compound, the outcome in assay [2] was inactive. Also, the max response in [3] is -44.7%; in assay [7], -19.7%; in assay [8], -5.51% (inactive); in [11], -0.0144% (inactive); in assay [14] it was -8.84% (inactive). The activation in assay [10] was 9.84% (inactive).

Regarding `c1cc(OCC2CO2)cc(OCC2CO2)c1` (configuration not stated), the Potency result in assay [20], in [4] and in [5] was “inactive” each time. Further, in assay [2], the outcome was inactive. Also, the figures for the max response in assay [3], in assay [7] and in assay [8] were 21.9%, 6.7% and 5.23% (inactive), respectively. In [17], the activity change % (negative = inhibition) is 15% (inactive). Besides, in [9], the Potency was 25.1 µM (active).
